This is one part of a sample in which hits are shown more often than they occur.
nsP2pro inh: blocks chikungunya virus nsP2 protease peptide cleavage; FRET peptide cleavage, nsP2pro, fluorescence 1 h; 31,000 compounds, 1.1% hits; AID 1964107; Potency, µM (doses to about 24.9 µM), inactives show top-dose activity change, negative = inhibition, usual class: inhibitors; Q8JUX6; note: nearly all actives have a fitted effect of over 60% in size
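FRET cleavage of 2.5 uM peptide 2 by 150 nM CHIKV protease domain at pH 8.0 (Tris, Tween 20). Compounds at 7 concentrations (up to 25 uM) preincubated 15 min. Fluorescence read after 1 h at room temperature.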
nsP2 cell sec: inhibits CHIKV nsP2 protease in cells; shares compounds with nsP2pro inh; cell-based CHIKV nsP2 protease reporter assay; Potency, µM (titrated, usually from 51.1 µM), without a hit: top-dose activity change, negative = inhibition, usual class: inhibitors; 450 compounds, 10% hits; note: nearly all actives have a fitted effect of over 70% in size
CHIKV NSP2 FL: full-length CHIKV NSP2 protease inhibition, selectivity | 410 compounds, 39% hits | Potency, µM (titrated, usually from 50.7 µM), for inactives: top-dose activity change, negative = inhibition, usual class: inhibitors | shares compounds with nsP2pro inh | AID 1964101 | Full-length CHIKV NSP2 protease enzymatic counterscreen; note: nearly all actives have a fitted effect of over 65% in size
Furin counter: inhibits human furin in a CHIKV nsP2 protease selectivity counterscreen; Potency, µM (highest dose often 50.6 µM), for inactives: top-dose activity change, negative = inhibition, usual class: inhibitors; 410 compounds, 6% hits; Recombinant human furin enzymatic counterscreen, fluorogenic substrate; shares compounds with nsP2pro inh
NS23 peptide cs: blocks CHIKV nsP2 protease cleavage of endogenous NS2/3 peptide. AID 1964103. Potency, µM (highest dose often 51 µM), for inactives: at the highest dose activity change, negative = inhibition, most hits filed as inhibitors. 410 compounds, 34% hits. shares compounds with nsP2pro inh. Purified CHIKV nsP2 protease, endogenous NS2/3 peptide cleavage; note: nearly all actives have a fitted effect of over 55% in size
Papain counter: papain protease inhibition, counterscreen for nsP2pro inhibitors; purified papain protease activity, enzymatic inhibition; 410 compounds, 5% hits; Potency, µM (doses to about 51 µM), without a hit: top-dose activity change, negative = inhibition, actives largely listed as inhibitors; shares compounds with nsP2pro inh
Target sequence (P00784 whole entry, looked up): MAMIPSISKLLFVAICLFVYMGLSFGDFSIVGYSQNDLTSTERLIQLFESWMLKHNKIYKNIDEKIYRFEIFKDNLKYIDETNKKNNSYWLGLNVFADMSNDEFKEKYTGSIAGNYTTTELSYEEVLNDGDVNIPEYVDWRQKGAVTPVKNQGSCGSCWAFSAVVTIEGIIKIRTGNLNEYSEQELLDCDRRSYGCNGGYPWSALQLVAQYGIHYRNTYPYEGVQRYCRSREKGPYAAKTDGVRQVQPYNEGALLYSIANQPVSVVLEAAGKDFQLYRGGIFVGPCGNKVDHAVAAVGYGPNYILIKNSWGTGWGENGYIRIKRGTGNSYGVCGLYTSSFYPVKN
nsP2pro confirm: CHIKV nsP2 protease inhibition, confirmatory qHTS; shares compounds with nsP2pro inh; CHIKV nsP2 protease enzymatic activity, qHTS; Potency, µM (titrated, usually from 25.5 µM), inactives show at the highest dose activity change, negative = inhibition, most hits filed as inhibitors; 410 compounds, 43% hits; AID 1964105; note: nearly all actives have a fitted effect of over 75% in size
HCV NS3 counter: HCV NS3/4A protease inhibition, counterscreen; shares compounds with nsP2pro inh; HCV NS3/4A protease biochemical counterscreen; Potency, µM (top dose mostly 50.9 µM), usual class: inhibitors; 410 compounds, 20% hits; note: nearly all actives have a fitted effect of over 55% in size
Numbers without * were called inactive; i = inactive; u = inconclusive; ! = repeats disagree; [ ] = remark or other dose. Calls come from the whole dose curve. % is set by controls: 0 for no effect and ±100 for the full control effect; potency is the fitted concentration of half-maximal effect.

SMILES | nsP2pro inh | others
Cc1cc(NC(=O)c2ccco2)cc(-c2nc3ccccc3o2)c1O | -28%
COCC(=O)N[C@@H]1CCC[C@@H](C(=O)NC2CC2)CC(=O)N(C)C1 | i
CN1CC2CN(c3ccc4oc5ccccc5c(=O)c4c3)CC2C1 (stereo not given) | 4%[10 µM]
NCCCC[C@@H]1NC(=O)[C@@H](Cc2c[nH]c3ccccc23)NC(=O)[C@H](c2ccccc2)NC(=O)[C@@H]2C[C@@H](OC(=O)NCCN)CN2C(=O)[C@H](Cc2ccccc2)NC(=O)[C@H](Cc2ccc(OCc3ccccc3)cc2)NC1=O | 88%[10 µM]
C[C@H]1O[C@]2(CS1)CN1CCC2CC1 | 7%
N#Cc1ccc(N2C[C@@H]3OCC(=O)N(CC4CCCCC4)[C@@H]3C2)nc1 | -3%[39.2 µM]
Cc1nn(-c2ccccc2)c2c1C(C)N(C1CCN([S+](=O)([O-])c3ccccc3)CC1)C2=O (stereo not given) | i
Oc1ccc(C(O)CNCCCCCCNCC(O)c2ccc(O)c(O)c2)cc1O (stereo not given) | u | nsP2 cell sec=91%;CHIKV NSP2 FL=u;Furin counter=26µM*;NS23 peptide cs=-10%;Papain counter=-4%;nsP2pro confirm=26%;HCV NS3 counter=i
C=C1C[C@]23C[C@H]1CC[C@H]2[C@@]1(C)CCC[C@@]2(C)C(=O)O[C@@H]([C@@H]3O)[C@@H]12 | -13%
O=C(Cc1cccc(Cl)c1)NCCNC(=O)c1cccc(-c2ccsc2)c1 | i
COc1cc(-c2nc(Nc3ccc(F)c(F)c3)c3ccccc3n2)cc(OC)n1 | 3%
COc1ccccc1C(=O)NCC(c1cccnc1)N1CCc2ccccc2C1 (stereo not given) | -17%
CCCCCCC(=O)OCC(COC(=O)CCCCCC)OC(=O)CCCCCC | -21%
O=C(COc1ccccc1Cl)N1CCN(CCc2ccncc2)CC1 | -25%
CO[C@@H](Cc1ccc(OCCc2nc(-c3ccccc3)oc2C)c2ccsc12)C(=O)O | 9.9µM* | nsP2 cell sec=21%;CHIKV NSP2 FL=0%;Furin counter=-6%;NS23 peptide cs=i;Papain counter=u;nsP2pro confirm=u;HCV NS3 counter=i
O[C@@H]1[C@@H](O)[C@@H](O)OC[C@@H]1O | -11%[78.4 µM]
O=C(NC1CCN(C(=O)c2ccc(-c3cncnc3)cc2)CC1)c1ccccc1F | i
CC1=C(C(=O)O)/C(=C\CO[C@@H]2O[C@H](CO)[C@@H](O)[C@H](O)[C@H]2O)C(OC(=O)/C=C/c2ccc(O)cc2)C1 (stereo not given in full) | 14%[10 µM]
O=C(O)Cc1cc(I)c(Oc2ccc(O)c(I)c2)c(I)c1 | 22%
COCCCNC(=O)c1cnn(-c2ccc(F)cc2F)c1C1CCNCC1 | 52% | nsP2 cell sec=5%;CHIKV NSP2 FL=16µM*;Furin counter=-6%;NS23 peptide cs=u;Papain counter=-4%;nsP2pro confirm=u;HCV NS3 counter=u
C/C=C/C=C/C=C/C(=O)OC1C=C2C(O)OC(=O)[C@]2(O)[C@@]2(C)CCCC(C)(C)[C@H]12 (stereo not given in full) | 17%[10 µM]
O=C(NCc1c[nH]c2ncccc12)c1cccnc1 | 3%[39.2 µM]
COc1ccnc(NC(=S)N2CCN(c3cccc(Cl)c3Cl)CC2)c1 | -8%
CC(=O)c1ccc(N2CCN(c3ccc(NC(=O)c4cccs4)cc3C(=O)O)CC2)cc1 | -28%
O=S1(=O)CCN(CN2CCS(=O)(=O)NC2)CN1 | 10%
SMILES | nsP2pro inh | others
COc1c2ccoc2cc2oc(CO[C@@H]3O[C@H](CO)[C@@H](O)[C@H](O)[C@H]3O)cc(=O)c12 | 18%
O[C@@H]1CO[C@H]2[C@@H]1OC[C@@H]2n1nnnc1Sc1ncccn1 | -13%[39.2 µM]
COC(=O)c1c(NC(=O)/C(C#N)=C/c2ccccc2)sc2c1C(C(=O)OC)CC2 (stereo not given) | 0%
COc1c(CCC(=O)O)cccc1O[C@@H]1O[C@H](CO)[C@@H](O)[C@H](O)[C@H]1O | 118%
C=CCOc1c(OC)ccc2c1CN(Cc1ccccc1)C(=O)CCN2CC(O)COc1ccc(OC)cc1 (stereo not given) | i
O=C(O)Cc1ccc(O)c(O)c1 | u | nsP2 cell sec=-3%;CHIKV NSP2 FL=-23%;Furin counter=-5%;NS23 peptide cs=u;Papain counter=-7%;nsP2pro confirm=9µM*;HCV NS3 counter=8.2µM*
CCOC(=O)C1CCN(C(=O)C2(NC(=O)Nc3ccccc3Cl)CCC2)CC1 | 4%
N[C@@H](Cc1ccccc1)C(=O)Nc1ccc(Cl)cc1C(=O)c1ccc[nH]1 | 1%
C#C[C@]1(O)CC[C@@H]2[C@@H]3CCC4=CCCC[C@@H]4[C@H]3C(=C)C[C@@]21CC | 27%
[Hg+][c]1ccccc1 | 0.56µM* | nsP2 cell sec=u;CHIKV NSP2 FL=1µM*;Furin counter=1µM*;NS23 peptide cs=3.7µM*;Papain counter=-3%;nsP2pro confirm=0.28µM*;HCV NS3 counter=0.23µM*
COC(=O)c1c(NC(=O)CCCOc2cccc(C)c2)sc2c1CCC2 | -16%
Cc1nc(-c2ccco2)cc([C@H]2CN3CC[C@H]2C[C@@H]3CNC(=O)NC2CCCCC2)n1 | 8.9µM* | nsP2 cell sec=31%;CHIKV NSP2 FL=13µM*;Furin counter=u;NS23 peptide cs=17µM*;Papain counter=-8%;nsP2pro confirm=13µM*;HCV NS3 counter=8.4µM*
O=C(Cc1ccccc1)NCc1ccnc2[nH]ccc12 | -1%[39.2 µM]
CN(C)C/C=C/C(=O)Nc1cccc(C(=O)Nc2ccc(Nc3nccc(-c4cccnc4)n3)cc2)c1 | 201%
CCS(=O)(=O)c1ncc(Cl)c(C(=O)N(Cc2ccccc2)Cc2ccco2)n1 | 11µM* | nsP2 cell sec=3.3µM*;CHIKV NSP2 FL=16µM*;Furin counter=-3%;NS23 peptide cs=5.2µM*;Papain counter=-6%;nsP2pro confirm=4.5µM*;HCV NS3 counter=i

Screens from PubChem.
